# Hits are enriched below; roughly 18% of the tested compounds scored in any of these assays.
# IL1B secr inh: qHTS for Inhibitors of Inflammasome Signaling: IL-1-beta AlphaLISA Primary Screen | THP-1 LPS/ATP IL-1B secretion, AlphaLISA, 16 h; active compounds read low | activity change, % at 57.5 µM | 4.7% of 360,000 active | AID 743279, 2014; in the data active = activity change below about -50%; inconclusive = mostly about -30% to -49%; also: % is scaled to controls: 0 for no effect and ±100 for the full control effect
#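 THP-1 cells pretreated 1 hr with compounds (up to 57.5 uM final), then stimulated with LPS (250 ng/mL final) plus ATP (1.25 mM final); secreted IL-1B measured by AlphaLISA after 16 hr, decreased signal indicating inhibition.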
# TDP1 inh: qHTS Assay for Inhibitors of Tyrosyl-DNA Phosphodiesterase (TDP1). Tyrosyl-DNA phosphodiesterase 1 (Homo sapiens), Q9NUW8. recombinant TDP1, AlphaScreen DNA substrate cleavage. Potency, µM (top dose mostly 130 µM), without a hit: top-dose activity change, negative = inhibition, most hits filed as inhibitors. 0.28% of 350,000 active. AID 485290, 2010; also: potency is read from the fitted curve at half-maximal effect; % is scaled to controls: 0 for no effect and ±100 for the full control effect; nearly all actives have a fitted effect of over 40% in size
# Target sequence (Q9NUW8 whole entry, looked up): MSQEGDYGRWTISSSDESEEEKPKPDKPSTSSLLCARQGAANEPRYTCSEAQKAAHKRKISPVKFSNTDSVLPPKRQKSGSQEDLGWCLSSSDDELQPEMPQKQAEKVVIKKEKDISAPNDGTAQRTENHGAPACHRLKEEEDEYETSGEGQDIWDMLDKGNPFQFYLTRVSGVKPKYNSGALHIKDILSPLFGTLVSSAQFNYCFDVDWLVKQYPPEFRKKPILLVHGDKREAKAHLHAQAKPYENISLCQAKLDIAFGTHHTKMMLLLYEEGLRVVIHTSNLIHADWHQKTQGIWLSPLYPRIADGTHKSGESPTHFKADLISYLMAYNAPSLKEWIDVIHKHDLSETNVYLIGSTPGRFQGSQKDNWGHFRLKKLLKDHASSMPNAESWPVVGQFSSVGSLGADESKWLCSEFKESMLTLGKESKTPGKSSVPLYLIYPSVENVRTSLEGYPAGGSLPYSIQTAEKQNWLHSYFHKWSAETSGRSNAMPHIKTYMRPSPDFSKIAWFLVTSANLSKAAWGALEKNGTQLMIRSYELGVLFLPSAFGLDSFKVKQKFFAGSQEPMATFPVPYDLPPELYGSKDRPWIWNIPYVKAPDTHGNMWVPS
#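 Recombinant human Tdp1 (E. coli-expressed, 1 nM final) preincubated with compounds 15 min at room temperature, then 5'-biotin/3'-phosphotyrosine-FITC DNA substrate (15 nM final) added for 5 min. AlphaScreen beads (10 ug/ml final) added 10 min; cleavage lowers signal.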
# DT40 TDP1 no CPT: qHTS for Inhibitors of human tyrosyl-DNA phosphodiesterase 1 (TDP1): qHTS in cells in absence of CPT; 15% of 420,000 active; DT40 Tdp1-/- hTDP1 cells, no CPT, ATP luminescence, 48 h; Potency, µM (titrated, usually from 46.2 µM), without a hit: at the top dose activity change, negative = growth inhibition, usual class: inhibitors; also: potency is read from the fitted curve at half-maximal effect; % is scaled to controls: 0 for no effect and ±100 for the full control effect; nearly all actives have a fitted effect of over 55% in size
#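 Compound effects on proliferation are scored in DT40 Tdp1-/-;hTDP1 cells in the absence of CPT. ATP levels (CellTiter-Glo luminescence) are recorded after a ≥48 hr, 37 °C incubation.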
# HepG2 viability: qHTS for Inhibitors of TGF-b: Cytotox Counterscreen | 0.76% of 410,000 active | HepG2 CAGA-GFP viability, ATP luminescence, 18 h | AID 588856, 2011 | Potency, µM (titrated, usually from 46.1 µM), for the others: top-dose activity change, negative = cytotoxicity, actives largely listed as cytotoxic; also: potency is read from the fitted curve at half-maximal effect
#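 CellTiter-Glo luminescence gave cytotoxicity after 18 hours at 37 degrees C. The cells were HepG2 CAGA-GFP in 1% FBS DMEM, stimulated with 500 pg/mL TGF-beta after compound addition. %Activity was normalised to no-cell wells (complete cell-killing) and DMSO (no toxicity), and curves were fitted and classified.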
# TGFb inhibitor: qHTS for Inhibitors of TGF-b. AID 588855, 2011. HepG2 CAGA-GFP TGF-b/SMAD3 reporter, GFP fluorescence, 18 h; TGF-beta stimulated, 500 pg/mL final. Potency, µM (doses to about 46.1 µM), for the others: top-dose activity, negative = inhibition, most hits filed as inhibitors. 1.2% of 410,000 active; also: potency is read from the fitted curve at half-maximal effect; % is scaled to controls: 0 for no effect and ±100 for the full control effect; nearly all actives have a fitted effect of over 65% in size
#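 Inhibition of TGF-beta-driven CAGA-GFP reporter expression in HEPG2 cells is measured by cellular GFP fluorescence after 18 h stimulation with 500 pg/mL recombinant TGF-beta in 1% FBS medium at 37 degrees C.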
# DT40 TDP1 CPT: qHTS for Inhibitors of human tyrosyl-DNA phosphodiesterase 1 (TDP1): qHTS in cells in presence of CPT | chicken DT40 Tdp1-/-;hTDP1 cells + 20 nM CPT, ATP luminescence, 48 h | Potency, µM (doses to about 46.2 µM), for the others: at the top dose activity change, negative = growth inhibition, usual class: inhibitors | 12% of 420,000 active | AID 686979, 2013; also: potency is read from the fitted curve at half-maximal effect; % is scaled to controls: 0 for no effect and ±100 for the full control effect; nearly all actives have a fitted effect of over 55% in size
#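 Chicken DT40 Tdp1-/- cells complemented with human TDP1, 400 cells/well, exposed to compounds plus 20 nM camptothecin for at least 48 h at 37 C; viability read as ATP content by CellTiter-Glo luminescence.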
# The depositor's hits bear a star; u = inconclusive; x = no result shown; [ ] = another dose, or the depositor's remark. Unless noted, calls follow the shape of the dose curve; as a rule, active = well fitted curve in the direction sought with a large enough effect; inconclusive = small, poorly fitted or top-dose-only effect, or another doubt; inactive = no such curve, though single readings can be large; an effect the other way counts as inactive or inconclusive.
SMILES,IL1B secr inh,TDP1 inh,DT40 TDP1 no CPT,HepG2 viability,TGFb inhibitor,DT40 TDP1 CPT
C=C/C(C)=C/CC1C(=C)CCC2C(C)(C(=O)O)CCCC12C (stereo not given),9.4,x,3.6%,-16.4%,-13.7%,5.5%
COc1cc(NC(=O)C(NC(=O)C2CCC(C)CC2)C(C)C)cc(OC)c1OC (stereo not given),x,5.9%,u,-5.9%,30.4%,u
Cc1csc(C(C)N(C)C(=O)c2cc(NC(=O)C3CCC3)c3c(c2)nc(-c2ccncc2)n3C)n1 (stereo not given),x,x,6.3%,x,x,8.5%
Cc1ccc(CCC(=O)Nc2ccc([N+](=O)[O-])cc2)o1,-74.5*,x,u,-13.8%,-0.3%,-15.3%
COc1ccccc1CNC(=O)C(=O)NCCC1CCCCN1S(=O)(=O)c1ccccc1 (stereo not given),-11.2,-0.1%,u,-10.0%,11.6%,u
Cc1cc(NC(=O)Cn2c(=O)oc3cc(S(=O)(=O)N4CCCC4)ccc32)ccc1Br,x,13.9%,14.6µM*,-33.7%,0.0%,20.6µM*
Cc1ncc2c(c1CNC(=O)c1ccsc1)CCN(C(=O)c1c(F)cccc1Cl)C2,x,x,-19.5%,x,x,3.2%[9.04 µM]
O=C(Nc1nc2ccc(F)cc2s1)c1nc(S(=O)(=O)Cc2ccccc2F)ncc1Cl,x,0.0%,2.59µM*,7.08µM*,6.31µM*,3.26µM*
CN1CCN(c2cc(-c3ccccc3)nc3cc(-c4ccc(F)cc4)nn23)CC1,-96.0*,3.4%,5.8µM*,2.7%,-27.6%,4.11µM*
O=C1CC(Sc2nnc(-c3ccccc3O)o2)C(=O)N1c1ccccc1 (stereo not given),8.6,4.0%,4.61µM*,-46.7%,u,4.61µM*
COc1ccc(S(N)(=O)=O)cc1C(=O)OCCCOc1ccc(F)cc1,-8.8,x,-4.7%,-0.4%,u,1.1%
Cc1ccccc1C(=O)Nc1ccc(S(=O)(=O)N2CCC(c3nc4ccccc4s3)CC2)cc1,x,5.7%,20.6µM*,-17.0%,-2.5%,13µM*
Cc1cn([C@H]2C[C@H](O)[C@@H](/C=C/C(=O)NCc3ccc(N(C)C)cc3)O2)c(=O)[nH]c1=O,7.1,x,10.2%,-3.5%,-3.4%,6.0%
Cc1ccc2cc(CN(Cc3ccco3)C(=O)C3CCCCC3)c(=O)[nH]c2c1C,-7.4,7.3%,u,-0.9%,-4.0%,u
O=C(CC1C(=O)N(c2ccccc2)C(=O)N1CCc1cccs1)Nc1ccc(Cl)cc1 (stereo not given),x,6.4%,u,-42.2%,u,20.6µM*
N#C/C(=C\c1ccc(Cl)cc1)c1nc(-c2cc3c(ccc4ccccc43)oc2=O)cs1,x,-0.4%[12.3 µM],3.5%,2.2%,u,4.0%
Cc1cc(-c2nn(-c3ccccc3F)cc2CN(C)CC(O)CO)c(C)s1 (stereo not given),-9.8,x,-25.9%,-7.1%,-0.2%,-16.8%
Cc1cccc(N2CCN(C(=O)c3cc(S(=O)(=O)N(C)C)ccc3N3CCCC3)CC2)c1C,-57.5*,2.6%,u,9.7%,-11.6%,u
O=C(/C=C/c1ccc(Cl)cc1)c1cccnc1,u,2.3%,8.2µM*,-31.7%,u,5.8µM*
COc1cc(/C=C/C(=O)NC2CCCCC2)cc(OC)c1OC,7.5,2.8%,-0.2%,0.5%,0.3%,-3.3%
COC(=O)c1ccc(NC(=S)NC(=O)c2c(-c3ccccc3)noc2C)cc1,3.9,2.9%,-3.8%,19.1%,24.0%,13.6%
N#CCSc1nc(-c2ccccc2)c2cc(Cl)ccc2n1,7.3,-8.1%,0.0%,6.7%,-3.2%,-0.7%
CCOc1ccc(N(C)S(=O)(=O)c2ccc3[nH]cc(C(=O)NCCCOC)c(=O)c3c2)cc1,9.8,x,20.6µM*,-16.0%,-4.0%,23.1µM*
CC(=O)S[C@@H]1CC2=CC(=O)CC[C@]2(C)[C@H]2CC[C@@]3(C)[C@@H](CC[C@@]34CCC(=O)O4)[C@H]12,-56.1*,x,5.8µM*,-36.9%,u,7.31µM*
CCOc1ccc(NC(=O)CN(C)C(=O)c2ccc(OCC(=O)N3CCOCC3)c(OC)c2)cc1OCC,12.7,x,1.0%,-1.5%,6.5%,0.7%
SMILES,IL1B secr inh,TDP1 inh,DT40 TDP1 no CPT,HepG2 viability,TGFb inhibitor,DT40 TDP1 CPT
COc1ccc(Nc2ncc(C(=O)Nc3ccc(F)cc3F)c3ccccc23)cc1,x,8.8%,18.4µM*,-35.3%,12.6µM*,13µM*
CCC(C)n1c(=O)c2sccc2n2c(CCCC(=O)NCc3ccccc3Cl)nnc12 (stereo not given),x,5.1%,-20.8%,-19.1%,-15.4%,1.4%
Cc1cc(NCCCO)n2nc(-c3cccs3)cc2n1,x,7.2%,2.9%,-36.1%,-11.1%,26.9%
COc1ccc(SCC(CC(C)C)N2CCN(C)CCC2=O)cc1 (stereo not given),x,2.6%,x,-22.1%,-21.6%,x
O=S(=O)(c1ccc(Cl)cc1)c1nnn2c1nc(N1CCCCC1)c1sccc12,x,2.6%,16.4µM*,-8.2%,14.9%,20.6µM*
COC(=O)[C@@H]1CCCN1Cc1ccc2c(c1)CN(Cc1ccc3c(c1)CCO3)CCO2,x,x,-16.4%,x,x,-3.6%
Cc1ccc(S(=O)(=O)Nc2ccc3c(c2)nc2n3CCN(Cc3ccccc3)C2)cc1,-68.7*,8.8%,u,-20.8%,-22.6%,16.4µM*
O=C(C=P(c1ccccc1)(c1ccccc1)c1ccccc1)c1ccccc1-c1ccccc1C(=O)C=P(c1ccccc1)(c1ccccc1)c1ccccc1,u,x,0.581µM*,1.58µM*,1µM*,0.731µM*
CCNc1ccc(C(=O)OCC)cc1NC(=O)c1cccc(S(=O)(=O)N(C)c2ccccc2)c1,1.5,-2.8%,4.61µM*,9.9%,-4.1%,16.4µM*
CCCS(=O)(=O)NC(=O)C1(C)CCCN(C(=O)c2ccc3ccccc3c2)C1 (stereo not given),10.2,x,-16.8%,-2.8%,7.7%,5.5%
COc1ccc(Nc2cc(C(=O)NCCc3ccccc3)c3ccccc3n2)cc1OC,x,2.3%,-0.7%,7.7%,1.8%,-4.0%
COc1ccc(NC(=O)CSc2nc3ccccc3nc2Cc2ccc(C)cc2)cc1Cl,x,2.7%,u,-11.1%,u,13µM*
Oc1cccc(/C=N/N2CCN(C3c4ccccc4-c4ccccc43)CC2)c1,-56.7*,7.1%,u,-61.1%,u,u
COc1cccc(-c2cc(C(F)(F)F)nc(NCc3ccc(F)cc3)n2)c1,x,-14.7%,u,-31.1%,u,u
CCOC(=O)c1[nH]c2ccccc2c1NC(=O)c1ccc(S(=O)(=O)N(C)C)cc1,-0.4,1.3%,-24.2%,-4.9%,-26.6%,-6.6%
